Measured values taken from PubChem BioAssay AID588773 (The Scripps Research Institute Molecular Screening Center, 2011).
Active and inactive are the calls of the source.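 Rule for the calls: active = inhibition of plasma PAF acetylhydrolase at a set limit or more at 0.1 µM, with tenfold selectivity over all off-targets; inactive = inhibition below the limit or weaker selectivity.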

Experiment: competitive ABPP of pPAFAH versus proteome off-targets – biochemical, gel-based, FP-Rh fluorescence, mouse, HTS hit compounds, selectivity assay for pPAFAH inhibitor project, late-stage follow-up (AID 588773)
Conditions: MW 32 kDa protein, at 10 µM

Compound | outcome
CN(C)C(=O)Oc1noc2cc(Cl)ccc12 | inactive
O=C(Oc1ccc([N+](=O)[O-])cc1)N1CCC(N2CCCCC2)CC1 | inactive
